{"source": "PubChem BioAssay (EPA / NIEHS)", "note": "The source made the active and inactive calls. The calls were made as follows: active = hit-call score of the fitted dose curve at least 0.9, where 1 is the maximum; inactive = score below 0.9.", "data": [{"read-out": "Cytochrome P450 7A1 (Homo sapiens) (UniProt P22680)", "experiment": "LTEA_HepaRG_CYP7A1: Life Technologies and Expression Analysis (LTEA) Assay for Cytochrome P450 7A1 (CYP7A1) using HepaRG (AID 2283496)", "conditions": "mRNA level, 48 h; actives raise or lower the signal", "description": "LTEA_HepaRG is a cell based, multiplexed-readout assay that uses HepaRG, a human liver cell line, with measurements taken at 48 hours after chemical dosing on a 96-well plate.LTEA_HepaRG_CYP7A1 is one of 102 assay component(s) measured in the LTEA HepaRG cell culture assay. It is a marker of NR mediated metabolism.Data from the assay component LTEA_HepaRG_CYP7A1 was analyzed into 1 endpoint. This assay endpoint, LTEA_HepaRG_CYP7A1, was analyzed with bidirectional fitting relative to DMSO as the negative control and baseline of activity. Using a type of inducible reporter, measures of mRNA induction for gain or loss-of-signal activity can be used to understand regulation of transcription factor activity. To generalize the intended target to other relatable targets, this assay endpoint is annotated to the cyp intended target family, where the subfamily is xenobiotic metabolism.\nA total of 1060 chemcials from the ToxCast library were tested in eight-point concentration-response experiments. Cell culture and cytotoxicity assays were conducted at Thermo Fisher Scientific's Custom Services facility (Madison, WI). A single lot of human HepaRG cells (Thermo Fisher Scientific, Frederick, MD) was used for the cell culture experiments. 96-well format collagen type I coated plates of human HepaRG cells were prepared using established methods. Briefly, cryopreserved HepaRG cells were thawed, plated at a density of approximately 100,000 cells/well in HepaRG Thaw, Plate, and General Purpose media (HPRG770, Thermo Fisher Scientific), and incubated for 48 hours. 0.5% DMSO was selected as vehicle control to balance the requisite need of DMSO in HepaRG cultures to maintain differentiation (for example, baseline metabolism, proportions of hepatocytes vs. cholangiocytes), while enabling further hepatic receptor pathway activation (for example, PXR and CAR) in response to chemical exposure. 48 hours after plating, the culture medium was replaced with HepaRG Serum-Free Incudtion Media. Cells were exposed to each test chemical in duplicate and maintained in CO2 incubators for another 48 hours. Chemical plates were thawed to room temperature and 200x concentrations of treatment groups were prepared. 8-point conentration-reponse curves were made with the highest exposure at 100 uM, followed by half-log dilutions, all in 0.5% DMSO. Each test plate contained variouse controls, induction positive controls (1mM phenobarbital), cytotoxicity positive controls ([…] aflatoxin B1), vehicle controls (0.5% DMSO), and total lysis controls (0.5% DMSO). Cell morphology images were taken using an Essen IncuCyte FLR automated microscope, with six 96-well plates imaged in about 24 minutes. Images were captured and exported and JPEG files. Spent culture media was transfered to black-well plates for the LDH assay, and remaining media was sorted at -80 C for later use. Cells were treated with RLT buffer and frozen until shipped for gene expression analysis. Total RNA was isolated from the cell suspension in 75 uL of Buffer RLT (Qiagen, Germantown, MD 20874) by Quintiles/Expression Analysis (Durham, NC) using a custom isolation procedure. Total RNA from each plate well was transferred to a preamplification plate. Fluidigm's 96.96 Dynamic ArrayTM (Fluidigm, Amsterdam, the Netherlands) technology was used for gene expression analyses by quantitative reverse transcription polymerase chain reaction (qRT-PCR, performed by Quintiles/Expression Analysis, Durham, NC)89. Standard TaqManTM Assays (Applied Biosystems/ThermoFisher Scientific, Foster City, CA) were used to assess the expression of 93 genes selected based on their selectivity and sensitivity to important hepatic receptors known to be modulated by environmental chemicals; importance in human hepatocyte functionality; and hepatotoxicity. […]", "values": [{"smiles": "CC(C)O.CC(C)O.OCCN(CCO)CCO.OCCN(CCO)CCO.[Ti]", "outcome": "inactive"}, {"smiles": "CC(C)(C)c1ccccc1O", "outcome": "inactive"}, {"smiles": "Oc1cc(Cl)c(Cl)cc1Cl", "outcome": "inactive"}, {"smiles": "Clc1cccc(Cl)c1Cl", "outcome": "inactive"}, {"smiles": "O=C(N[C@H]1CN2CCC1CC2)c1ccc2c(c1)OCCO2", "outcome": "inactive"}, {"smiles": "CCCCCCCCCCCCc1cccc(S(=O)(=O)O)c1", "outcome": "inactive"}, {"smiles": "N#Cc1cccnc1", "outcome": "inactive"}, {"smiles": "COc1ccccc1N", "outcome": "inactive"}, {"smiles": "OCCN(CCO)CCO", "outcome": "inactive"}, {"smiles": "O=C(O)C1(c2ccc3c(c2)OC[C@H](Cc2ccc(-c4ccccc4)cc2)[C@H]3O)CCCC1", "outcome": "inactive"}, {"smiles": "Clc1cccc(Cl)c1", "outcome": "inactive"}, {"smiles": "Cc1cc(C)cc(C)c1", "outcome": "inactive"}]}]}
